According to PubChem BioAssay:

system: XIP peptide (Xip251-270); assay: small-molecule binders of XIP peptide, primary screen, biochemical, small-molecule microarray, fluorescence 635/667 nm, 0.5 µg/mL protein (AID 1183); conditions: small-molecule microarray binding, fluorescence 635 nm; higher = more signal

Compound | composite z-score
O=C1OCCC=C[C@H]2OC34C=CCN(Cn5nnc6ccccc65)C(=O)[C@H]3N(CCCCCCO)C(=O)[C@@H]4C12 (stereo not given in full) | -0.948
O=C1C[C@@](C(=O)NCCN2CCOCC2)(c2ccc([N+](=O)[O-])cc2)[C@@H](c2ccc(CO)cc2I)N1C1CCCCC1 | 0.588
NC(=O)N1C(=O)C2C(C1=O)C1C=C(CCCO)C2C(c2cccs2)N1Cc1cccc(OC(F)(F)F)c1 (stereo not given) | 0.577
C=C(/C(=C/C[C@H](OC(C)=O)c1ccccc1OCCO)c1cc(C(=O)OC)ccc1OC)C(C)C | -0.239
CCCC[C@@H](O)C1=C(COc2ccccc2)C[C@H]2C(=O)N(C)C(=O)[C@H]2[C@H]1CO | -0.442
O=C1NC(=O)C2C1C=CC(C(O)c1cccc3ccccc13)N2Nc1ccc(Cl)cc1Cl (stereo not given) | 0.497
COc1ccc(-c2cc3c(c(CCc4ccccc4)n2)[Si](C(C)C)(C(C)C)OC3)cn1 | -0.251
COC(=O)[C@@]1(Cc2ccc(F)cc2)[C@H]2c3cc(C(=O)N4CCCC4)n(CCc4ccc(O)c(O)c4)c3C[C@H]2CN1C(=O)c1ccccc1 | -0.892
CC1=C[C@@]2(CO)C(=O)[C@]3(CO3)[C@@H]1[C@H]1[C@]2(C)C=C(CO)C(=O)[C@]12CO2 | 0.454
O=C(NCC(F)(F)F)[C@@H]1c2ccccc2C(=O)N(Cc2ccc(OC(F)(F)F)cc2)[C@H]1c1ccc(CO)cc1 | 0.235
COC(=O)Cn1c(C(=O)N(C)C)cc2c1C[C@H]1CN(C(=O)c3ccccc3)[C@@](Cc3ccc(F)cc3)(C(=O)OC)[C@@H]21 | -0.196
COc1ccc([Si](C)(C)[C@H]2[C@H](CC(=O)N(CCO)Cc3ccccc3)O[C@@]3(C(=O)N(Cc4cccc(N5CCOC5=O)c4)c4ccccc43)[C@@H]2C)cc1 | 0.77
COCCCNC(=O)[C@]1(CCS(=O)(=O)c2ccccc2)N=C(c2ccc(OCCCO)cc2)O[C@@H]1c1ccccc1CN=[N+]=[N-] | 0.814
[N-]=[N+]=Nc1ccccc1C[C@]1(C(N)=O)N=C(c2ccc(OCCCO)cc2)O[C@H]1c1ccccc1N=[N+]=[N-] | 0.756
C#CCN([C@@H](Cc1ccc(O)cc1)C(=O)OC)[C@@H](/C=C/C1CC1)[C@H](O)Cc1ccccc1 | -0.331
CN(C)c1ccc(C(O)C2C=CC3C(=O)N(c4ccccc4)C(=O)C3N2Nc2ccc([N+](=O)[O-])cc2)cc1 (stereo not given) | 0.648
NCCCCCCNC(=O)[C@@H]1C[C@@H]2C(=O)N[C@@H](CCCCN)C(=O)N2[C@@H]1c1cccc(OCCO)c1 | 0.832
CCOC(=O)C1=CC[C@@H](c2ccc(OCc3ccccc3)c(OC)c2)N(S(=O)(=O)c2ccc(C)cc2)[C@H]1c1ccc(SC)cc1 | 0.569

Compound | composite z-score
COC(=O)[C@@]1(Cc2ccccc2)[C@H]2c3cc(C(=O)N(C)C)n(Cc4c(CO)[nH]cc(C)c4=O)c3C[C@H]2CN1C(=O)c1ccccc1 | 0.3
CN1C(=O)C2C=CC(C(O)COCc3ccccc3)N(N(c3ccccc3)c3ccccc3)C2C1=O (stereo not given) | 0.74
CCC[C@@H]1C[C@@]1(CCC)[C@@H](NC(=O)OCc1ccccc1)c1ccc(-c2ccccc2)cc1 | -0.237
COCCOC(=O)N1C(=O)[C@@]2(c3cc(C#CC4=CCCCC4)ccc31)[C@H](c1ccc(OCCO)cc1)N1[C@H](c3ccccc3)[C@H](c3ccccc3)OC(=O)[C@H]1[C@@H]2C(=O)NC[C@H](O)c1ccccc1 | 0.622
C=C(CCCC)/C(=C/C[C@@H](OC(=O)c1ccncc1)c1ccccc1OCCO)c1cnc2ccccc2c1 | 0.647
CC1CC/C=C\[C@H]2OC34C=CCN(C(C)C)C(=O)[C@H]3N(CCCCCCO)C(=O)[C@@H]4C2C(=O)O1 (stereo not given in full) | 0.27
O=C1C2C=CC(C(O)c3ccc(Br)cc3)N(Nc3ccccc3F)C2C(=O)N1c1ccccc1 (stereo not given) | 0.704
COC(=O)[C@@]1(Cc2ccc(OC)cc2)[C@H]2c3cc(C(=O)N4CCCC4)n(Cc4cccc5ccccc45)c3C[C@H]2CN1C(=O)c1ccccc1 | 0.658
CCOC(=O)C1CCCCN1 (stereo not given) | -0.0839
COc1ccc([Si](C)(C)[C@H]2[C@H](CCn3cc([C@H](O)c4ccccc4)nn3)O[C@@]3(C(=O)N(Cc4ccc(N5C(=O)c6cccc7cccc5c67)cc4)c4ccccc43)[C@@H]2C)cc1 | 0.199
[N-]=[N+]=NCc1ccccc1C[C@@]1(C(=O)N2CCOCC2)N=C(c2ccc(OCCCO)cc2)O[C@@H]1c1ccccc1 | 0.74
COC(=O)C(CC#Cc1ccc2c(c1)[C@]1(C(=O)N2)[C@H](C(=O)N2CCN(c3ncccn3)CC2)[C@H]2C(=O)O[C@H](c3ccccc3)[C@H](c3ccccc3)N2[C@@H]1c1ccc(OCCO)cc1)C(=O)OC | 0.809
[N-]=[N+]=Nc1ccccc1[C@@H]1OC(c2ccc(OCCCO)cc2)=N[C@]1(Cc1ccccc1)C(=O)NCC(O)CO (stereo not given in full) | 0.747
CCCC[C@@H]1C[C@H]1[C@@H](NC(=O)c1cccs1)c1ccc(C(F)(F)F)cc1 | -0.289
COC(=O)[C@@]1(Cc2ccc(OC)cc2)[C@H]2c3cc(C(=O)N(C)C)n(CCO)c3C[C@H]2CN1C(=O)c1ccccc1 | -0.947
CCOC(=O)C[C@H]1[C@H](OC(=O)Cc2ccc3c(c2)OCO3)[C@@H](NC(=O)CC(C)C)c2cc(OCCCO)ccc2N1C(=O)Cc1ccc(OC)cc1 | -0.311
O=C1NC(=O)C2C1C=CC(C(O)c1ccco1)N2Nc1ccccn1 (stereo not given) | -0.195
